# Bioassay records deposited in PubChem BioAssay by NMMLSC.
# LAP4 TOR yeast: modulators of LAP4-GFP expression in yeast, primary screen, S. cerevisiae, multiplex flow cytometry, MLPCN library; 3 h; median GFP as percent of DMSO wells; 320,000 compounds, 0.34% hits; GFP response vs DMSO, % at 10 µM;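 active means GFP response vs DMSO above a set limit, about the screen mean plus 3 SD, cut at about 150% in these data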
# AGP1 TOR yeast: modulators of AGP1-GFP expression in yeast TOR pathway, primary screen, cell-based, multiplex flow cytometry, S. cerevisiae, MLPCN library | 3 h; GFP as percent of DMSO wells | GFP response vs DMSO, % at 10 µM | 320,000 compounds, 0.02% hits | AID 2066, 2009;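 active means GFP response relative to DMSO above a set limit, near screen average plus 3 SD, cut at about 150% in these data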;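 further: median GFP channel fluorescence of the gated AGP1 strain per well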
# RPL19A TOR yeast: RPL19A-GFP expression modulators in yeast, primary screen, cell-based, S. cerevisiae, multiplex flow cytometry, MLPCN. S. cerevisiae RPL19A-GFP strain, 3 h; active compounds read low. percent response vs DMSO, % at 10 µM. 330,000 compounds, 0.3% hits. AID 2025, 2009;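 active means percent response vs DMSO below 50%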;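 further: median channel GFP fluorescence of the barcoded RPL19A-GFP strain; ratio of sample median GFP to plate DMSO average so 100% = DMSO; lower means less RPL19A-GFP as with rapamycin TOR inhibition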
# CIT2-GFP yeast: modulators of CIT2-GFP expression in yeast, primary screen, S. cerevisiae, GFP fusion, multiplex flow cytometry, MLPCN library; GFP response vs DMSO, % at 10 µM; 320,000 compounds, 0.065% hits; S. cerevisiae CIT2-GFP strain, 3 h; 100 means same as DMSO wells; AID 2029, 2009;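 active means GFP response relative to DMSO above a set limit, near the screen mean plus 3 SD, cut at about 150% in these data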;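 further: ratio of well median GFP fluorescence to mean of DMSO wells on the plate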
# MEP2-GFP yeast: modulators of MEP2-GFP levels in yeast, primary screen, S. cerevisiae, multiplex flow cytometry, MLPCN library; S. cerevisiae MEP2-GFP strain, 3 h; 100% = DMSO control level; GFP response vs DMSO, % at 10 µM; 330,000 compounds, 0.51% hits;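 active means GFP response versus DMSO above a set limit, roughly screen mean plus 3 SD, cut at about 180% in these data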;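 further: median GFP fluorescence of the barcode-gated MEP2-GFP cells per well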
# LAP4-GFP pick2: LAP4-GFP expression modulators in yeast, confirmation, cell-based, second cherry pick, flow cytometry | AID 2621, 2010 | 590 compounds, 20% hits | shares compounds with LAP4 TOR yeast | GFP response vs DMSO, % at 10 µM | S. cerevisiae LAP4-GFP strain, 3 h;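 active means GFP signal as percent of the solvent control above about 150%, meaning raised reporter expression, limit read from the data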;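 further: ratio of well median GFP fluorescence to plate DMSO mean so 100% = DMSO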
# MEP2-GFP pick2: modulators of MEP2-GFP levels in yeast, confirmation, S. cerevisiae, flow cytometry GFP, second cherry picks | shares compounds with LAP4 TOR yeast | S. cerevisiae MEP2-GFP strain, 3 h | GFP response vs DMSO, % at 10 µM | 590 compounds, 10% hits;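 active means GFP signal above 150% of the solvent control wells, that is a rise of more than half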;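 further: median channel GFP fluorescence of all gated yeast cells per well; ratio of median GFP to plate DMSO average so 100% = DMSO level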
# RPL19A GFP CP2: RPL19A-GFP modulators in TOR pathway yeast, confirmation, cell-based, S. cerevisiae, flow cytometry, second cherry pick | GFP response vs DMSO, % at 10 µM | shares compounds with LAP4 TOR yeast | S. cerevisiae RPL19A-GFP strain, 3 h; active compounds read low; 100% means same as DMSO wells | AID 2623, 2010 | 590 compounds, 3% hits;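 active means under 65% GFP response relative to DMSO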;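 further: median GFP channel fluorescence per well over the all cells gate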
# CIT2 GFP CP2: modulators of CIT2-GFP expression in yeast, confirmation, flow cytometry, second cherry pick, single plex; shares compounds with LAP4 TOR yeast; S. cerevisiae CIT2-GFP strain, 3 h; DMSO control wells read 100%; GFP response vs DMSO, % at 10 µM; 590 compounds, 8% hits; AID 2624, 2010;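 active means GFP response vs DMSO above about 150%, limit read from the data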;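 further: median green fluorescence per well over all gated yeast cells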
# AGP1 GFP CP2: AGP1-GFP expression modulators, hit retest, confirmation, cell-based, flow cytometry, S. cerevisiae, cherry pick set 2; shares compounds with LAP4 TOR yeast; percent response vs DMSO, % at 10 µM; AID 2643, 2010; S. cerevisiae AGP1-GFP strain, 3 h; 590 tested, under 10 active;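 active means over 150 percent of DMSO response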;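 further: median GFP channel fluorescence over all cells without mother daughter split; sample median GFP divided by mean DMSO control so 100% equals DMSO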
# s288c autofluor: compound autofluorescence in yeast s288c, dose response, artefact control for yeast TOR pathway GFP screen, s288c strain; shares compounds with LAP4 TOR yeast; S. cerevisiae s288c, 520 nm autofluorescence, flow cytometry, 3 h; active compounds read high; zero means same as solvent-only cells; fluorescence change (kMESF span) at 33 µM; 610 tested, under 10 active;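 active means fluorescence span over the dose series, or activity score, above about 33, limit read from the data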
# Numbers without * were called inactive; ? = inconclusive; / = no result shown. Hits are enriched below; roughly 0.92% of the tested compounds scored in any of these assays.
SMILES,LAP4 TOR yeast,AGP1 TOR yeast,RPL19A TOR yeast,CIT2-GFP yeast,MEP2-GFP yeast,LAP4-GFP pick2,MEP2-GFP pick2,RPL19A GFP CP2,CIT2 GFP CP2,AGP1 GFP CP2,others
Cc1[nH]n(-c2ccccc2)c(=O)c1C(c1ccccc1[N+](=O)[O-])C(C#N)C#N (stereo unspecified),168.4*,83.0,105.1,99.5,95.3,/,/,/,/,/,s288c autofluor=1.33
O=C(NNC(=S)NC(=O)C12CC3CC(CC(C3)C1)C2)c1ccncc1,181.7*,93.7,82.7,/,117.3,/,/,/,/,/,s288c autofluor=1.5
CCOc1ccc(N2C(=O)C(Cl)=C(Nc3ccccc3O)C2=O)cc1,102.7,92.7,92.9,89.3,97.3,/,/,/,/,/,s288c autofluor=0.2
O=C(c1cc(O)c(O)c([N+](=O)[O-])c1)c1ccccc1F,151.1*,83.2,90.6,77.5,99.2,125.2,118.8,90.3,108.5,105.8,
CC(Oc1ccc2c3c(c(=O)oc2c1)CCC3)C(=O)NCCN1CCOCC1 (stereo unspecified),100.6,107.6,103.9,102.4,110.9,/,/,/,/,/,
Brc1ccc(-c2ccc(C3Nc4cccc5cccc(c45)N3)o2)cc1,155.0*,94.1,92.8,71.9,90.1,126.9,106.5,90.6,87.1,92.3,
CC(Oc1cc2oc(=O)c3c(c2cc1Cl)CCC3)C(=O)NCCN1CCOCC1 (stereo unspecified),89.9,23.8,58.2,108.3,142.3,99.0,106.5,100.9,105.2,103.3,s288c autofluor=-0.1
C=CCN(C(=O)CCC(=O)Nc1cc(C)on1)C(C(=O)NC1CCCC1)c1ccc(C)cc1 (stereo unspecified),?,?,59.0,?,?,/,/,/,/,/,
Cc1ccc(-c2nc(C=Nc3ccccc3)c(O)o2)cc1,112.7,97.7,102.9,90.5,100.6,/,/,/,/,/,
CC1=C(C(=O)OC(C)(C)C)C(c2cccc3ccccc23)NC(=O)N1 (stereo unspecified),87.8,93.2,103.1,97.5,111.5,/,/,/,/,/,
O=C(Nc1ccccc1Cl)C(Cl)C(=O)c1ccccc1 (stereo unspecified),/,/,/,/,/,110.2,97.8,104.2,111.2,99.1,
O=[N+]([O-])c1ccc(S(=O)(=O)c2ccccc2)nc1,177.2*,93.8,70.5,91.8,125.1,/,/,/,/,/,s288c autofluor=0.4
N/C(Cc1ccc(Cl)cc1Cl)=N\OC(=O)c1ccccc1,169.8*,41.0,87.2,118.8,121.0,/,/,/,/,/,s288c autofluor=7.65
CC(=O)NC(c1ccc(C)cc1)c1cc(Cl)c2cccnc2c1O (stereo unspecified),97.4,98.0,97.2,99.7,104.3,/,/,/,/,/,
